Inconclusive results are not listed. Activity calls are given as the source filed them. Unless noted, calls follow the shape of the dose curve; as a rule, active = well fitted curve in the direction sought with a large enough effect in the repeat runs; inconclusive = weak or mixed curves; inactive = no such curve, though single readings can be large; an effect the other way counts as inactive or inconclusive.
Assays:
[1] = target: Estrogen receptor beta (Homo sapiens) (UniProt Q92731); experiment: qHTS assay to identify small molecule agonists of the estrogen receptor beta (ER-beta) signaling pathway (AID 1259377; active = well fitted activation curve with a large enough effect in the signal ratio in the repeat runs, not every such curve was filed as active; the % refers to the signal ratio)
Estrogen receptor beta (Homo sapiens), sequence (Q92731 whole entry, looked up): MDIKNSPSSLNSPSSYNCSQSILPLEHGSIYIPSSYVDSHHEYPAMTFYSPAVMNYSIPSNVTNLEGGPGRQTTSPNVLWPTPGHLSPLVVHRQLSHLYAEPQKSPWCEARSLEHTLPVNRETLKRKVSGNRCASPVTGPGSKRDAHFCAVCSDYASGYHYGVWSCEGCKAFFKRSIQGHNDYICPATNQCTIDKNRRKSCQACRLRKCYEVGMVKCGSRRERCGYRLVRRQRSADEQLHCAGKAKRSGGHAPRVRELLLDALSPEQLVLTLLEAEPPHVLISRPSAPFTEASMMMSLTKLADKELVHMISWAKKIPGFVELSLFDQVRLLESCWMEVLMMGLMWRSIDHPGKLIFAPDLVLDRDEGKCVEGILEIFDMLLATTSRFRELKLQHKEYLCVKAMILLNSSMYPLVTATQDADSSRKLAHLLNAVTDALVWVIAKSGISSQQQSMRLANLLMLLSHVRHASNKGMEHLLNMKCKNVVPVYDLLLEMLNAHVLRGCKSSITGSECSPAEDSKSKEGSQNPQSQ
Summary of the method: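 Read-out: beta-lactamase FRET fluorescence. Cell line: ER-beta-UAS-bla HEK293T in 2% charcoal-stripped FBS. Exposure: 16 hr at 37C. Substrate step: 2 h at room temperature.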

[2] = target: Estrogen receptor beta (Homo sapiens) (UniProt Q92731); experiment: qHTS assay to identify small molecule antagonists of the estrogen receptor beta (ER-beta) signaling pathway (AID 1259378; active = well fitted inhibition curve with a large enough effect in the signal ratio in the repeat runs, not every such curve was filed as active; the % refers to the signal ratio)
Summary of the method: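 Antagonist mode: compounds added to beta-lactamase reporter HEK293T ER-beta-UAS cells stimulated with E2 (1nM final), 16 hr at 37C. LiveBLAzer B/G FRET substrate, 2 hours room temperature, fluorescence read-out.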

[3] = qHTS assay to identify small molecule agonists of the androgen receptor (AR) signaling pathway in the presence of an antagonist - cell viability counter screen (AID 1259379);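 also: MDA-kb2 human breast cancer cells carrying an MMTV luciferase reporter; series mostly up to about 92 µM; nearly all actives have a fitted effect of over 25% in size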
Summary of the method: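 Cells: MDA-kb2 (MMTV-luc, AR and GR elements), 3,000/well, 5 hr settle. Added: nilutamide 3.0uM final, then compounds (15 conc.). Incubation: 16 hr, 37C, no CO2. Read-out: CellTiter-Fluor, 1 hr, fluorescence.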

[4] = qHTS assay to identify small molecule agonists of the estrogen receptor beta (ER-beta) signaling pathway - cell viability counter screen (AID 1259380); also: nearly all actives have a fitted effect of over 30% in size
Summary of the method: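 HEK293T ER-beta-UAS-bla; 2% CS-FBS; 6 hr pre-plate, 16 hr cpd at 37C/5% CO2; LiveBLAzer read first, then CellTiter-Glo 30 min RT, luminescence.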

[5] = qHTS assay to identify small molecule antagonists of the estrogen receptor beta (ER-beta) signaling pathway - cell viability counter screen (AID 1259382);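 also: HEK293T cells carrying ER-beta-UAS-bla reporter stimulated with estradiol; series mostly up to about 92 µM; nearly all actives have a fitted effect of over 55% in size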
Summary of the method: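 Cells: ER-beta-UAS-bla HEK293T, 2,000/well, 2% CS-FBS, 6 hr settle. Cpd + E2 (1nM final), 16 hr, 37C/5% CO2. Bla FRET substrate 2 hr RT, then CellTiter-Glo 30 min RT, luminescence.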

[6] = target: Estrogen receptor (Homo sapiens) (UniProt P03372); experiment: qHTS assay to identify small molecule agonists of the estrogen receptor alpha (ER-alpha) signaling pathway in the presence of an antagonist (AID 1259383; calls by dose curve; also: top concentration of the series differs between compounds; nearly all actives have a fitted effect of over 15% in size)
Estrogen receptor (Homo sapiens), sequence (P03372 whole entry, looked up): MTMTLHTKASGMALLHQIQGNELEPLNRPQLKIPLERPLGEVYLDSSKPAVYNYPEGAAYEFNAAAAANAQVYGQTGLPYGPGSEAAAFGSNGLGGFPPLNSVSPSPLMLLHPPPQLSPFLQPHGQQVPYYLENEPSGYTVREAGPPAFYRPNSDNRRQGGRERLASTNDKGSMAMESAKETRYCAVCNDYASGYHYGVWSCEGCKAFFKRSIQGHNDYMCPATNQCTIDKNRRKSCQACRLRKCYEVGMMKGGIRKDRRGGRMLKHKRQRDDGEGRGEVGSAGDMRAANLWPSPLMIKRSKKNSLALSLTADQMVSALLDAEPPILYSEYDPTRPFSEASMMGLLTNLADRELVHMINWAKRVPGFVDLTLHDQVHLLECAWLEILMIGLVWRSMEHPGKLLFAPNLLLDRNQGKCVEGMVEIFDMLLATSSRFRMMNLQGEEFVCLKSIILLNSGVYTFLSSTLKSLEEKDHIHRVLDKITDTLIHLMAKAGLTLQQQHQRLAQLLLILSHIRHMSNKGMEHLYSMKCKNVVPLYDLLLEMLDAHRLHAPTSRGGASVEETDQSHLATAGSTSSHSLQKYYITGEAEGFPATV
Summary of the method: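 VM7Luc4E2, endog. ER-alpha + 4×ERE-luc; charcoal-stripped FBS, phenol red-free, 5 d; 24hr plating; +10.0nM ICI-182,780 (final); cpds 15 conc, 22hr, 37C/5% CO2; ONE-Glo luminescence.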

[7] = qHTS assay to identify small molecule agonists or antagonists of the thyroid stimulating hormone receptor (TSHR) signaling pathway - wild type cell line counter screen (AID 1259384; calls by dose curve)
Summary of the method: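 Counter screen in untransfected Hek293: compounds (15-point titration, triplicate) plus phosphodiesterase inhibitor Ro20-1724 added after 18 h plating; 30 min RT. Intracellular cAMP via competitive d2/cryptate immunoassay, 1 h incubation.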

[8] = target: Thyrotropin receptor (Homo sapiens) (UniProt P16473); experiment: qHTS assay to identify small molecule antagonists of the thyroid stimulating hormone receptor (TSHR) signaling pathway (AID 1259385; calls by dose curve; also: nearly all actives have a fitted effect of over 20% in size)
Thyrotropin receptor (Homo sapiens), sequence (P16473 whole entry, looked up): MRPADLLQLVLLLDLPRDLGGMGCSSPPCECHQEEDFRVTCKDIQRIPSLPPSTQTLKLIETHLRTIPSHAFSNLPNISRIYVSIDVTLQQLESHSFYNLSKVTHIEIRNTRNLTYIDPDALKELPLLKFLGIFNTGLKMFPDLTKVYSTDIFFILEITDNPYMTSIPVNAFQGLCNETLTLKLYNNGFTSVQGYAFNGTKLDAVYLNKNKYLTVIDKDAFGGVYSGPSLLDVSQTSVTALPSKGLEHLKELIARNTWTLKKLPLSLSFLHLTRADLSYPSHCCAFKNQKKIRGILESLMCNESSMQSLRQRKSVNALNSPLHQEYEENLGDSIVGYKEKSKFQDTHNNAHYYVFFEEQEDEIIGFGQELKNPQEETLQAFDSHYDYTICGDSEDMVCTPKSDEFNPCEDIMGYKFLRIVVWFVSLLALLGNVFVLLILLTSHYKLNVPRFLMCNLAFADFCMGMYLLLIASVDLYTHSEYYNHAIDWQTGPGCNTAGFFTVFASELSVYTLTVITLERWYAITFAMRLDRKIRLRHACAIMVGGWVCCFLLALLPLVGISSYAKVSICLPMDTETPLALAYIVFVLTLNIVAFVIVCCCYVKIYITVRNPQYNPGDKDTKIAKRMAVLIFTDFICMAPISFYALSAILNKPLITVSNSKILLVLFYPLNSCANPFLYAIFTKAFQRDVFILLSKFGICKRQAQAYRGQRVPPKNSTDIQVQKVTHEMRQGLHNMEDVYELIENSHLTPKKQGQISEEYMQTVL
Summary of the method: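 Antagonist mode: compound-treated TSHR-expressing HEK293 cells were stimulated with 1.5 ng/mL TSH (final) in presence of Ro20-1724 for 30 min at RT. HTRF cAMP detection after 1 h; each compound tested at 15 concentrations, triplicate.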

[9] = qHTS assay to identify small molecule agonists of the estrogen receptor alpha (ER-alpha) signaling pathway in the presence of an antagonist - cell viability counter screen (AID 1259386);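 also: series mostly up to about 92 µM; cells exposed to compounds for 22 h at 37 °C before the viability read; nearly all actives have a fitted effect of over 30% in size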
Summary of the method: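 VM7Luc4E2, stripped-serum pre-culture 5 d; 24hr plating; +ICI-182,780 10.0nM final; cpds 15 conc, 22hr, 37C/5% CO2; CellTiter-Fluor added at 21hr, fluorescence 1hr later.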

[10] = target: Progesterone receptor (Homo sapiens) (UniProt P06401); experiment: qHTS assay to identify small molecule agonists of the progesterone receptor (PR) signaling pathway (AID 1346784; calls by dose curve; also: nearly all actives have a fitted effect of over 30% in size)
Progesterone receptor (Homo sapiens), sequence (P06401 whole entry, looked up): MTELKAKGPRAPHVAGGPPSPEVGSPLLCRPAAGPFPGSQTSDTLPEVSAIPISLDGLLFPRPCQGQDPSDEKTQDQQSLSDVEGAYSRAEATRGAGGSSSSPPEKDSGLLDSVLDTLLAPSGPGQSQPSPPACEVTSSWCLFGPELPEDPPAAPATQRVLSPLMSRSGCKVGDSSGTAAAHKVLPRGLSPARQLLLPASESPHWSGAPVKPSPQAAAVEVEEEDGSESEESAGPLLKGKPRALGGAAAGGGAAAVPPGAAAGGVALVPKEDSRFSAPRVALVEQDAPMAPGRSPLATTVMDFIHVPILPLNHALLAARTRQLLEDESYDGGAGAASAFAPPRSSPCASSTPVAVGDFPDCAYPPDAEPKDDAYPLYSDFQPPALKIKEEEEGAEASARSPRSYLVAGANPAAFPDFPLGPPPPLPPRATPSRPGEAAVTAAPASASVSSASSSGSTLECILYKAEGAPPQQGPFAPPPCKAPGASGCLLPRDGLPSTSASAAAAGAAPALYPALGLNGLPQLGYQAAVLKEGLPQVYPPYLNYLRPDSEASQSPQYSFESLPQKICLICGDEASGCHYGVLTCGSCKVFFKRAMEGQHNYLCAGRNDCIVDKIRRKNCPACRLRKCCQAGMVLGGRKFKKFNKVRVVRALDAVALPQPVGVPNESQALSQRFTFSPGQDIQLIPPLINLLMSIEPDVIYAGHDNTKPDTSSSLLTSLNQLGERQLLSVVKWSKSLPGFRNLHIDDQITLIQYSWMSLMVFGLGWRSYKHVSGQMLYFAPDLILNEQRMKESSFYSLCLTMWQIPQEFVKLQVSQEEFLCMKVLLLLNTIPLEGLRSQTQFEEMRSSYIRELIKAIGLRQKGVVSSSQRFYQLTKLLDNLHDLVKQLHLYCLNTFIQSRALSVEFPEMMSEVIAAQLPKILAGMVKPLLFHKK
Summary of the method: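 Compounds were tested for PR agonism in HEK 293T cells bearing a beta-lactamase gene under UAS control. Treatment lasted 16 hr at 37C; signal came from fluorescence of a FRET substrate.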

[11] = target: Progesterone receptor (Homo sapiens) (UniProt P06401); experiment: qHTS assay to identify small molecule antagonists of the progesterone receptor (PR) signaling pathway (AID 1346795; active = well fitted inhibition curve with a large enough effect in the signal ratio in the repeat runs, not every such curve was filed as active; the % refers to the signal ratio)
Summary of the method: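 In HEK293T cells bearing the PR-UAS-bla reporter, compound effects on promegestone-driven (1 nM) beta-lactamase expression are assessed after 16 hr using a fluorescent FRET substrate incubated 2 hr at room temperature.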

[12] = qHTS assay to identify small molecule antagonists of the progesterone receptor (PR) signaling pathway - cell viability counter screen (AID 1346798); also: series mostly up to about 92 µM; nearly all actives have a fitted effect of over 50% in size
Summary of the method: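 Following a 4 hr attachment, PR-UAS-bla HEK293T cells in charcoal-stripped FBS medium were exposed to compounds with R5020 for 16 hr; CellTiter-Glo was added and luminescence read after 30 min at room temperature.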

[13] = qHTS assay to identify small molecule agonists of the progesterone receptor (PR) signaling pathway - cell viability counter screen (AID 1346799; calls by dose curve; also: nearly all actives have a fitted effect of over 45% in size)
Summary of the method: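 Here, 3,000 PR-UAS-bla HEK293T cells per well were treated with compounds for 16 hr after a 6 hr preincubation at 37C and 5% CO2; cell viability is the CellTiter-Glo luminescence signal.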

[14] = qHTS assay to identify small molecule antagonists of the TGF-beta/Smad signaling pathway - cell viability counter screen (AID 1346824); also: nearly all actives have a fitted effect of over 50% in size
Summary of the method: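 Cytotoxicity counter-screen run in the same wells as the beta-lactamase Smad reporter read: CellTiter-Glo luminescence after 30 min at room temperature. HEK 293T SBE-bla cells had 5 hr compound exposure at 37 C with TGF-beta1 (0.25 ng/mL stock).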

[15] = qHTS assay to identify small molecule agonists of the TGF-beta/Smad signaling pathway - cell viability counter screen (AID 1346829); also: top concentration of the series differs between compounds; nearly all actives have a fitted effect of over 45% in size
Summary of the method: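 In parallel with the Smad reporter read, viability of HEK 293T cells stably carrying SBE-bla is quantified by ATP luminescence following 5 hr compound treatment.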

[16] = qHTS assay to identify small molecule agonists of the TGF-beta/Smad signaling pathway (AID 1346859; active = well fitted activation curve with a large enough effect in the signal ratio in the repeat runs, not every such curve was filed as active; the % refers to the signal ratio; also: series mostly up to about 77 µM)
Summary of the method: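 Each well held 4,000 SBE-bla HEK 293T cells incubated overnight before compound addition; 5 hr later the cleavable FRET substrate went on for 2 hr at room temperature, and fluorescence was read at two emissions.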

[17] = target: Thyrotropin-releasing hormone receptor (Homo sapiens) (UniProt P34981); experiment: qHTS assay to identify small molecule antagonists of the thyrotropin-releasing hormone receptor (TRHR) signaling pathway (AID 1346877; active = well fitted inhibition curve with a large enough effect in the repeat runs, not every such curve was filed as active; also: series mostly up to about 51 µM)
Thyrotropin-releasing hormone receptor (Homo sapiens), sequence (P34981 whole entry, looked up): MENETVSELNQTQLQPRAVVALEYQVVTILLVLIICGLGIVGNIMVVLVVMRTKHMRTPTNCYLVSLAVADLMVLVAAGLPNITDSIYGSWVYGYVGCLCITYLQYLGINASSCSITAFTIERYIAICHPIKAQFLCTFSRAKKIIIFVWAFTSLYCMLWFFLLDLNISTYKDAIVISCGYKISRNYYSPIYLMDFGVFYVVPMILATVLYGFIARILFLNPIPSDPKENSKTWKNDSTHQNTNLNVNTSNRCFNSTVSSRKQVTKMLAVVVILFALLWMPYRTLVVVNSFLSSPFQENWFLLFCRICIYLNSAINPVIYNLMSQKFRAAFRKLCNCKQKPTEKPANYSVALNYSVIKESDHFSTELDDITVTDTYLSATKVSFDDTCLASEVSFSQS
Summary of the method: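 Intracellular calcium fluorescence, read kinetically every second over 3 min, reports TRH-evoked signalling in HEK293 cells carrying TRHR. Test compounds were added 5 min ahead of a 1 nM TRH challenge.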

[18] = target: Thyrotropin-releasing hormone receptor (Homo sapiens) (UniProt P34981); experiment: qHTS assay to identify small molecule agonists of the thyrotropin-releasing hormone receptor (TRHR) signaling pathway (AID 1346891; calls by dose curve; also: series mostly up to about 58 µM)
Summary of the method: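 Screening of agonists relied on calcium signalling in HEK293 cells expressing human TRHR: dye loading 2 h at 37 °C preceded compound addition and a 3-min fluorescence time course.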

[19] = Human pregnane X receptor (PXR) small molecule agonists, qHTS cell viability counter screen (AID 1346977); also: nearly all actives have a fitted effect of over 50% in size
Summary of the method: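 Tox21 qHTS format; PXR-Luc HepG2, 2,000/well, charcoal-stripped FBS 5%. Cpd exposure 24hr. Read: CellTiter-Fluor fluorescence, multiplexed with luciferase.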

[20] = target: Androgen receptor (Homo sapiens) (UniProt P10275); experiment: qHTS assay to identify small molecule agonists of the androgen receptor (AR) signaling pathway in the presence of an antagonist (AID 1259381; calls by dose curve; also: nearly all actives have a fitted effect of over 15% in size)
Androgen receptor (Homo sapiens), sequence (P10275 whole entry, looked up): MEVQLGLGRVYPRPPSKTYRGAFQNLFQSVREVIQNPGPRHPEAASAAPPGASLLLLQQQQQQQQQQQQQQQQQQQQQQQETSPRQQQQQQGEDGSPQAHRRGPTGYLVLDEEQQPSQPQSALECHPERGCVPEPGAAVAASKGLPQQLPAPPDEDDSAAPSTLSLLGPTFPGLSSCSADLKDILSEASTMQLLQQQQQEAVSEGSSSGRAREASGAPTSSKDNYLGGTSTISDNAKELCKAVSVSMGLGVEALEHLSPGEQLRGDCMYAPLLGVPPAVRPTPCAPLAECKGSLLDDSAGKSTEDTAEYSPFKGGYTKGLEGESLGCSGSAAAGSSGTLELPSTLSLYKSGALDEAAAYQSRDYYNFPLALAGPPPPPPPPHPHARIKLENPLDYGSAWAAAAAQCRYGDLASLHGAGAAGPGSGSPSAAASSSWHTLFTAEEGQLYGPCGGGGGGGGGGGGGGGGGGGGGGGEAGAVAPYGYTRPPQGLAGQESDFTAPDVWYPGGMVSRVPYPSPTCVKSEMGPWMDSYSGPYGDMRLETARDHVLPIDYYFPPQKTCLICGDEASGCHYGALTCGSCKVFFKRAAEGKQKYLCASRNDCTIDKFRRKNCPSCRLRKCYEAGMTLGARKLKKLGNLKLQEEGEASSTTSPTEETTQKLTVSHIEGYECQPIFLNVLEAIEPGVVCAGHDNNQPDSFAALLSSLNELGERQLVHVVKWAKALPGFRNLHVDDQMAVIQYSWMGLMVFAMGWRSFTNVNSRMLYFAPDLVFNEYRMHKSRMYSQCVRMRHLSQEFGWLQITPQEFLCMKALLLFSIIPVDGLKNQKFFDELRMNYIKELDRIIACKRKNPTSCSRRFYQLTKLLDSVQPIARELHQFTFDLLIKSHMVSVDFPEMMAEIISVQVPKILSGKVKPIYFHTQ
Summary of the method: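 MDA-kb2 cells, 3,000/well, rested 5hr at 37C/0% CO2 → nilutamide 3.0uM final or buffer → compounds, 15 conc. → 16hr at 37C → ONE-Glo, 30min RT → luminescence.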

Measured: Potency

O=C(Cc1ccccc1)OCCc1ccccc1
not listed: [20]
inactive: all other assays above

CCC(C)Cl (stereo unspecified)
not listed: [9] | [20]
inactive: all other assays above

ClCc1ccccc1Cl
not listed: [6] | [10] | [11] | [12] | [15] | [17] | [18]
inactive: all other assays above

C=CCN1C[C@H](C)N([C@H](c2ccc(C(=O)N(CC)CC)cc2)c2cccc(OC)c2)C[C@H]1C
not listed: [13] | [16] | [20]
inactive: all other assays above

SCc1ccccc1
not listed: [11] | [20]
inactive: all other assays above

CN(C)N
not listed: [6] | [12]
inactive: all other assays above

CCOC(=O)C1OC1(C)c1ccccc1 (stereo unspecified)
not listed: [6] | [20]
inactive: all other assays above

CC(C)(C)c1ccc(CCOc2ncnc3ccccc23)cc1
not listed: [20]
inactive: all other assays above

O=C(O)COc1cc(Cl)c(Cl)cc1Cl
not listed: [6] | [13] | [16] | [17] | [18]
inactive: all other assays above

COc1ccc(C(O)(c2cncnc2)C2CC2)cc1 (stereo unspecified)
not listed: [13] | [20]
inactive: all other assays above

CCC1(CCC(C)C)C(=O)NC(=O)NC1=O
not listed: [6] | [7] | [8] | [17] | [18]
inactive: all other assays above

CC(C)CCON=O
not listed: [6] | [15] | [20]
inactive: all other assays above

COc1ccc2c(c1OC)C(=O)O[C@H]2[C@@H]1c2cc3c(cc2CCN1C)OCO3
not listed: [4] | [6] | [9] | [15] | [19]
inactive: all other assays above

C[N+](C)(C)CCOC(=O)C(O)(c1ccccc1)c1ccccc1
not listed: [6] | [7] | [8] | [20]
inactive: all other assays above

Cc1nc(N(C)C)nc(OC(=O)N(C)C)c1C
not listed: [4] | [20]
inactive: all other assays above

C=CCc1ccc(OC(=O)Cc2ccccc2)c(OC)c1
not listed: [6] | [8] | [20]
inactive: all other assays above

Reference: PubChem BioAssay (Tox21)
